# Measured values: PubChem BioAssay (Tox21)
# Values without a mark were called inactive. Records with an inconclusive call do not appear. Where a call stands in place of a potency, no number is given. Active and inactive are the calls of the source. Unless noted, calls come from the whole dose curve; as a rule, active = well fitted curve in the direction sought with a large enough effect in the repeat runs; inconclusive = weak or mixed curves; inactive = no such curve, though single readings can be large; an effect the other way counts as inactive or inconclusive.
# Columns and labels:
# [1] = qHTS RealTime-Glo MT Cell Viability Assay in HEK293 cells - 24 hour (AID 1224886); note: top concentration of the series differs between compounds; nearly all actives have a fitted effect of over 50% in size
# Summary of the method: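 Viability tracked continuously by luminescence as live cells reduce a prosubstrate for NanoLuc; HEK293 cells preincubated 5 h, compound-treated at 37 C, and read at 0, 8, 16, 24, 32 and 40 h.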
# [2] = qHTS RealTime-Glo MT Cell Viability Assay in HEK293 cells - 8 hour (AID 1224887); note: top concentration of the series differs between compounds; nearly all actives have a fitted effect of over 50% in size
# Summary of the method: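 Luminescence, which tracks viable cell number through reduction of the prosubstrate to a NanoLuc substrate, was read over continuous 37 C culture. Cells (600/well) were premixed with reagent and rested 5 h before 23 nL of compound in DMSO was pinned.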
# [3] = A CellTox Green Cytotoxicity Assay to monitor cytotoxicity in HEK293 cells - 16 hour (AID 1224888); note: nearly all actives have a fitted effect of over 35% in size
# Summary of the method: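 Fluorescence from a DNA-binding dye excluded by viable cells was measured repeatedly in the same HEK293 wells (600 cells/well) during continuous compound exposure at 37 C. Each assay gives one read point: 0, 8, 16, 24, 32 or 40 h.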
# [4] = qHTS RealTime-Glo MT Cell Viability Assay in HepG2 cells - 0 hour (AID 1224889); note: nearly all actives have a fitted effect of over 50% in size
# Summary of the method: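 Viability was tracked continuously by NanoLuc luminescence from prosubstrate reduced by living HepG2 cells, at successive time points over 40 h of compound exposure. Cells with reagent were preincubated 5 h at 37 °C before compound addition.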
# [5] = A CellTox Green Cytotoxicity Assay to monitor cytotoxicity in HepG2 cells - 8 hour (AID 1224890); note: nearly all actives have a fitted effect of over 45% in size
# Summary of the method: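 Real-time cytotoxicity: fluorescence of a cell-impermeant cyanine dye binding DNA of dead HepG2 cells, measured repeatedly (0–40 h) during compound exposure at 37 C. Cells seeded 600/well with reagent, dosed after 5 h.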
# [6] = qHTS assay to identify small molecule antagonists of the estrogen receptor alpha (ER-alpha) signaling pathway using the BG1 cell line in the presence of 0.1 nM 17-beta-estradiol - cell viability counter screen (AID 1259241); note: nearly all actives have a fitted effect of over 40% in size
# Summary of the method: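 VM7Luc4E2 cells (endogenous ER-alpha, 4×ERE-luciferase), hormone-starved 5 days in charcoal-stripped FBS, were treated with compounds plus 0.1 nM 17beta-estradiol for 22 hr at 37C; viability read in same wells as CellTiter-Fluor live-cell protease fluorescence.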
# [7] = qHTS assay to identify small molecule antagonists of the androgen receptor (AR) signaling pathway using the MDA cell line in the presence of 0.5 nM R1881 - cell viability counter screen (AID 1259242); note: nearly all actives have a fitted effect of over 45% in size
# Summary of the method: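 Live-cell protease activity was measured by CellTiter-Fluor fluorescence after 30 min. Before that, MDA-kb2 MMTV-luciferase cells had 16 hr at 37C without CO2, exposed to test compounds and 0.5 nM R1881 final.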
# [8] = qHTS assay to identify small molecule HDAC inhibitors - cell viability counter screen (AID 1259365); note: series mostly up to about 92 µM; nearly all actives have a fitted effect of over 50% in size
# Summary of the method: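 Wild-type HCT-116 cells were seeded at 1,500 per well, incubated overnight at 37 C, then exposed to compounds in DMSO for 2hr. Viability was read by CellTiter-Glo luminescence after 30min at room temperature.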
# [9] = qHTS assay to identify small molecule agonists of the sonic hedgehog signaling (Shh) pathway - cell viability counter screen (AID 1259366); note: nearly all actives have a fitted effect of over 50% in size; note: potency is the fitted concentration of half-maximal effect
# Summary of the method: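 NIH/3T3-derived 3T3 Gli1-Luc cells (stable Gli1-responsive firefly luciferase reporter) were seeded, rested 4 hr at 37 C/5% CO2, then exposed to compounds in DMSO for 24 hr; viability was read by CellTiter-Fluor fluorescence in the same wells.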
# [10] = qHTS assay to identify small molecule antagonists of the sonic hedgehog signaling (Shh) pathway - cell viability counter screen (AID 1259367); note: nearly all actives have a fitted effect of over 55% in size; note: potency is the fitted concentration of half-maximal effect
# Summary of the method: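 Fluorescence read-out (CellTiter-Fluor, 1 hr at 37C) taken after 23 hr compound treatment of 3T3 Gli1-Luc cells stimulated with conditioned medium. Cells were seeded at 2,000 per well and pre-incubated 4 hr.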
# [11] = qHTS assay to identify small molecule agonists of the sonic hedgehog signaling (Shh) pathway (AID 1259368; calls by dose curve; note: series mostly up to about 92 µM; nearly all actives have a fitted effect of over 15% in size)
# Summary of the method: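 Luminescence was read after 30 min at room temperature with luciferase reagent. Before that, 3T3Gli1-Luc cells (NIH/3T3 clone, stable Gli1-Luc reporter; 2,000/well) were exposed to compounds for 24 hr at 37C, 5% CO2, compounds being added 4 hr post-plating.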
# [12] = qHTS assay to identify small molecule antagonists of the sonic hedgehog signaling (Shh) pathway (AID 1259369; calls by dose curve; note: nearly all actives have a fitted effect of over 45% in size)
# Summary of the method: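 Antagonist mode: compound added to 3T3 Gli1-Luc cells followed by conditioned-medium stimulation, 24 h at 37 C, 5% CO2. Inhibition taken as loss of Gli1-driven luciferase luminescence.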
# [13] = biological target: Estrogen receptor beta (Homo sapiens) (UniProt Q92731); assay: qHTS assay to identify small molecule antagonists of the estrogen receptor beta (ER-beta) signaling pathway (AID 1259378; active = well fitted inhibition curve with a large enough effect in the signal ratio in the repeat runs, not every such curve was filed as active; the % refers to the signal ratio)
# Sequence of Estrogen receptor beta (Homo sapiens) (Q92731 whole entry, looked up): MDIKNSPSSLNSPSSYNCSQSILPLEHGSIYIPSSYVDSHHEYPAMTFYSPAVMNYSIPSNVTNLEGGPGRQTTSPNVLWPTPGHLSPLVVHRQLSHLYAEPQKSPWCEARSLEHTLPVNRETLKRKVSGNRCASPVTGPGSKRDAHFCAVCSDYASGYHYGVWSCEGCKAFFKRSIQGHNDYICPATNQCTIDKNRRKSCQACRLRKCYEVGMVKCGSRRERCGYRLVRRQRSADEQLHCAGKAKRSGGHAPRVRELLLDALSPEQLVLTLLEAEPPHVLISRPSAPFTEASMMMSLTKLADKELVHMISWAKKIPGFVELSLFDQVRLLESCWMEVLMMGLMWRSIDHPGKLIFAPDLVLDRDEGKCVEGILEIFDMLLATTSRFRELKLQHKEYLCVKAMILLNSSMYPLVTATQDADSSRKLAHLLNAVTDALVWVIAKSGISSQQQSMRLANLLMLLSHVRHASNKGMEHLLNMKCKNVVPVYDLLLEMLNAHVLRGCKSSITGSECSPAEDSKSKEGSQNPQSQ
# Summary of the method: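 ER-beta-UAS-bla HEK293T cells in 2% charcoal-stripped FBS medium treated with compound plus 1nM final 17-beta-estradiol for 16 hr at 37C. Beta-lactamase reporter read by FRET substrate fluorescence after 2 hours at room temperature.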
# [14] = qHTS assay to identify small molecule agonists of the androgen receptor (AR) signaling pathway in the presence of an antagonist - cell viability counter screen (AID 1259379); note: nearly all actives have a fitted effect of over 25% in size; note: potency is the fitted concentration of half-maximal effect
# Summary of the method: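 Cytotoxicity counter-screen run in the same wells as the nilutamide-challenged (3.0 µM final) AR agonist assay in MDA-kb2 cells. Compounds tested at 15 concentrations for 16 h, 37 °C without CO2; CellTiter-Fluor fluorescence read.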
# [15] = qHTS assay to identify small molecule agonists of the estrogen receptor beta (ER-beta) signaling pathway - cell viability counter screen (AID 1259380); note: nearly all actives have a fitted effect of over 30% in size
# Summary of the method: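 Cell viability counter screen: CellTiter-Glo luminescence (30 min, room temperature) measured in the same wells as the beta-lactamase readout, after 16 hr compound exposure at 37C of ER-beta-bla HEK293T cells in 2% charcoal-stripped FBS medium.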
# [16] = biological target: Androgen receptor (Homo sapiens) (UniProt P10275); assay: qHTS assay to identify small molecule antagonists of the androgen receptor (AR) signaling pathway using the MDA cell line in the presence of 0.5 nM R1881 (AID 1259243); note: nearly all actives have a fitted effect of over 50% in size
# Sequence of Androgen receptor (Homo sapiens) (P10275 whole entry, looked up): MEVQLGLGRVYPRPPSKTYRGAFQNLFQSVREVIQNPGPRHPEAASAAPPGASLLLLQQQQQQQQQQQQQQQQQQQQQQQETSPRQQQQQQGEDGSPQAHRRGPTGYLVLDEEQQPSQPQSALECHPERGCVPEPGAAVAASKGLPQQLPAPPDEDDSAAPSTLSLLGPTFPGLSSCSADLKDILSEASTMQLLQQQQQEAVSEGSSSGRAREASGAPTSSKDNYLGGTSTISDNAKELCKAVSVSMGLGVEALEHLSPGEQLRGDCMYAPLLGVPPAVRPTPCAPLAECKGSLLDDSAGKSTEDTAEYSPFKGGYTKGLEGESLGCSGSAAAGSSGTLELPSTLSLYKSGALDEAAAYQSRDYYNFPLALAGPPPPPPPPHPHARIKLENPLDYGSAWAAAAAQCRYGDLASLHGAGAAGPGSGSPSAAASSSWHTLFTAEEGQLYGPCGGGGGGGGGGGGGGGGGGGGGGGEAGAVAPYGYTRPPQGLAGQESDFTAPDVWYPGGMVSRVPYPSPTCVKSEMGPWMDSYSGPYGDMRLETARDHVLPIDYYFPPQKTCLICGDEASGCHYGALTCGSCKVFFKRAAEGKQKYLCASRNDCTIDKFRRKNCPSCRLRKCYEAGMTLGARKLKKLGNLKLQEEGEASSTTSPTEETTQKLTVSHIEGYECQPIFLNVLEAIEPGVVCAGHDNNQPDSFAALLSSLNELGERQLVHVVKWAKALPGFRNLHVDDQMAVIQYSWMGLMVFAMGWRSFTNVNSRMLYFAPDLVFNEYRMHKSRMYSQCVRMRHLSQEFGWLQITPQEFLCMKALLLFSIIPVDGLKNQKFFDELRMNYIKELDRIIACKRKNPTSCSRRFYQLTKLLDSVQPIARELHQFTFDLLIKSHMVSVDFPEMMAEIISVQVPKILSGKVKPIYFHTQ
# Summary of the method: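 Luminescent reporter readout (ONE-Glo, 30 min, room temperature) after 16 hr co-treatment of MDA-kb2 cells with test compounds and 0.5 nM R1881 final, at 37C without CO2. The MMTV-driven luciferase responds to both AR and GR.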
# [17] = biological target: Estrogen receptor (Homo sapiens) (UniProt P03372); assay: qHTS assay to identify small molecule antagonists of the estrogen receptor alpha (ER-alpha) signaling pathway using the BG1 cell line in the presence of 0.1 nM 17-beta-estradiol (AID 1259244); note: nearly all actives have a fitted effect of over 50% in size
# Sequence of Estrogen receptor (Homo sapiens) (P03372 whole entry, looked up): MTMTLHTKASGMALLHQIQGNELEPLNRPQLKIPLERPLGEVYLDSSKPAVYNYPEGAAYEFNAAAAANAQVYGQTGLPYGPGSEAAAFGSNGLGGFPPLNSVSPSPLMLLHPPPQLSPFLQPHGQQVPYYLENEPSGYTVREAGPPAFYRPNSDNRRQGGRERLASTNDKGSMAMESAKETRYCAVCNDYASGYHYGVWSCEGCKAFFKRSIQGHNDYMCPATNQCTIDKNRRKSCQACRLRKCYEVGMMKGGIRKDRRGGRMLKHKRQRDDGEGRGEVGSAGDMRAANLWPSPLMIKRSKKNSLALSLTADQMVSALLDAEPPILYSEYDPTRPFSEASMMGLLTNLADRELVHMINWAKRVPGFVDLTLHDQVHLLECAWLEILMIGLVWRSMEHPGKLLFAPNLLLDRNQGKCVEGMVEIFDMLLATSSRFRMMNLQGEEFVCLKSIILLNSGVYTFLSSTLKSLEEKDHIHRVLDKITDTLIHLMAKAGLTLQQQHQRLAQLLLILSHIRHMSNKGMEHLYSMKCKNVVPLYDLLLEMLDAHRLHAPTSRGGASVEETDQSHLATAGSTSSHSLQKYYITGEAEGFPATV
# Summary of the method: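 Luciferase luminescence (ONE-Glo, 30 min at room temperature) was read after 22 hr at 37C exposure to compounds plus 17beta-estradiol at 0.1 nM final. Cells were VM7Luc4E2 with endogenous ER-alpha and an ERE-driven luciferase, pre-cultured 5 days in hormone-depleted medium.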
# [18] = biological target: Estrogen receptor beta (Homo sapiens) (UniProt Q92731); assay: qHTS assay to identify small molecule agonists of the estrogen receptor beta (ER-beta) signaling pathway (AID 1259377; active = well fitted activation curve with a large enough effect in the signal ratio in the repeat runs, not every such curve was filed as active; the % refers to the signal ratio)
# Summary of the method: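 ER-beta-UAS-bla HEK293T (GripTite) cells carrying a UAS-driven beta-lactamase reporter, in medium with 2% charcoal-stripped FBS, were exposed to compounds for 16 hr at 37C; LiveBLAzer B/G FRET substrate was then added and fluorescence read after 2 hours at room temperature.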
# [19] = qHTS assay to identify small molecule HDAC inhibitors (AID 1259364); note: top concentration of the series differs between compounds; nearly all actives have a fitted effect of over 45% in size
# Summary of the method: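 Luminescence read after 30 min room-temperature HDAC-Glo incubation measures cellular class I/II HDAC activity. Compounds were applied for 2 hr at 37 C to HCT-116 wild-type cells seeded the day before.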
# [20] = qHTS assay to identify small molecule phospholipidosis (PLD) inducers (AID 1259344; active = well fitted curve in the direction sought with a large enough effect; an effect the other way counts as inactive or inconclusive)
# Summary of the method: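 Read-out is LipidTOX Red fluorescence (ex 595/em 615) imaged in HepG2 cells after 24 h compound exposure at 37 C, with Hoechst nuclear counterstain (ex 352/em 461) allowing per-cell normalisation.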
Compound,Potency [1],Potency [2],Potency [3],Potency [4],Potency [5],Potency [6],Potency [7],outcome [8],Potency [9],Potency [10],outcome [11],Potency [12],outcome [13],Potency [14],outcome [15],outcome [16],Potency [17],Potency [18],Potency [19],outcome [20]
C[C@H]1O[C@H](O[C@H]2[C@H](O)[C@@H](O)[C@@H](O[C@H]3[C@H](O)[C@@H](O)[C@H](O)O[C@@H]3CO)O[C@@H]2CO)[C@H](O)[C@@H](O)[C@@H]1N[C@H]1C=C(CO)[C@@H](O)[C@H](O)[C@H]1O,inactive,inactive,inactive,inactive,inactive,inactive,inactive,inactive,inactive,inactive,inactive,inactive,inactive,inactive,inactive,–,–,–,–,–
COc1cc([N+](=O)[O-])ccc1N,inactive,inactive,inactive,inactive,inactive,–,–,inactive,54.5 µM (active),54.5 µM (active),inactive,inactive,inactive,34.4 µM (active),inactive,inactive,inactive,inactive,–,–
COCCOCCOCCOC,inactive,inactive,inactive,inactive,inactive,inactive,inactive,–,–,inactive,inactive,inactive,inactive,–,inactive,–,–,inactive,inactive,–
CCC(=O)OCCC(C)CCC=C(C)C (configuration not stated),inactive,inactive,inactive,inactive,inactive,inactive,–,inactive,inactive,inactive,inactive,inactive,inactive,inactive,inactive,–,–,–,inactive,–
C=CC(C)(O)CC/C=C(\C)CC (configuration not stated),inactive,inactive,inactive,inactive,inactive,inactive,–,–,inactive,inactive,inactive,inactive,inactive,inactive,inactive,–,inactive,inactive,–,–
CC1(N)CCC(C(C)(C)N)CC1 (configuration not stated),inactive,inactive,inactive,inactive,inactive,inactive,–,–,inactive,inactive,inactive,inactive,inactive,inactive,inactive,–,–,inactive,inactive,–
O=C1CC[C@H](C(=O)N2CCCCC2)N1,inactive,inactive,inactive,inactive,–,inactive,inactive,inactive,inactive,inactive,inactive,inactive,inactive,inactive,–,–,inactive,inactive,–,–
COc1ccc(NS(=O)(=O)c2ccc(N)cc2)nn1,inactive,inactive,inactive,inactive,–,inactive,inactive,inactive,–,inactive,inactive,inactive,–,inactive,inactive,–,inactive,–,–,–
CCCCCN(CCCOC)C(=O)C(CCC(=O)O)NC(=O)c1ccc(Cl)c(Cl)c1 (configuration not stated),inactive,inactive,inactive,inactive,–,inactive,inactive,inactive,inactive,inactive,–,inactive,inactive,inactive,inactive,–,inactive,inactive,inactive,–
CCCCCC1Nc2cc(C(F)(F)F)c(S(N)(=O)=O)cc2S(=O)(=O)N1 (configuration not stated),inactive,inactive,inactive,inactive,inactive,inactive,inactive,inactive,–,inactive,inactive,inactive,inactive,inactive,inactive,–,–,inactive,–,–
COc1ccc(OC)c(NC(=O)CC(C)=O)c1,inactive,inactive,inactive,inactive,inactive,inactive,–,inactive,inactive,inactive,inactive,inactive,inactive,inactive,inactive,–,–,inactive,inactive,–
C1=CCC(c2ccccc2)CC1 (configuration not stated),inactive,inactive,inactive,inactive,–,inactive,inactive,inactive,inactive,inactive,inactive,inactive,inactive,inactive,inactive,–,–,inactive,inactive,–
C[C@H](CCC(=O)O)[C@H]1CC[C@H]2[C@@H]3[C@H](O)C[C@@H]4C[C@H](O)CC[C@]4(C)[C@H]3C[C@H](O)[C@]12C,inactive,inactive,inactive,inactive,–,inactive,inactive,inactive,inactive,inactive,inactive,inactive,–,inactive,inactive,–,inactive,–,inactive,inactive
